Compounds with a hit are over-represented: about 4.1% of the library has one in this group of screens.
DAX1 inh-1: blocks DAX1 repression of SF-1 activated StAR promoter. HEK293T StAR-luciferase reporter, SF-1/DAX-1 repression relief. AID 652010. hit rate 1.1% among 370,000. inhibition, % at 6.8 µM;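 active = inhibition above the mean over all tested compounds plus 3 SD, cut at about 3.6% in these data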;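 note: 0% = DAX-1 cells with DMSO and 100% = cells lacking DAX-1 with DMSO; higher inhibition means more luminescence from relief of DAX-1 repression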
hcDAF-12 act: activators of H. contortus DAF-12 nuclear receptor; HEK293 hcDAF-12 lit1-tk-luc reporter, luminescence; 0% DMSO, 100% Δ7-dafachronic acid; activation, % at 6.8 µM; hit rate 1.4% among 370,000;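 active = activation above the mean of all tested compounds plus 3 SD, cut at about 5.5% in these data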;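 note: 100% = response to 3 µM Δ7-dafachronic acid high control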
hgDAF-12 ag: hgDAF-12 agonism, primary luciferase screen. hit rate 1.8% among 370,000. activation, % at 6.8 µM. HEK293 GAL4-hgDAF12 UAS-luciferase reporter, agonist luminescence; normalized to butyrate control;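 active = activation above a cutoff set at the mean of all screened compounds plus 3 SD, cut at about 10% in these data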;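 note: 0% = DMSO wells and 100% = sodium butyrate wells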
ssDAF-12 act: S. stercoralis DAF-12 activation, primary screen; HEK293 ssDAF-12/GRIP1 lit1-tk-luc reporter, luminescence; % of 3 µM dafachronic acid response; AID 652126; activation, % at 6.8 µM; hit rate 1% among 370,000;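 active = activation above the mean over all tested compounds plus 3 SD, cut at about 0.9% in these data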;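 note: 0% = DMSO-only wells and 100% = 3 µM delta7-dafachronic acid wells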
PolyA inhibitor: blocks polyadenylation in yeast reporter cells | activity score, % at 12 µM | S. cerevisiae SKY197-pL101 polyadenylation reporter, beta-gal luminescence; efflux-impaired pdr1/pdr3 knockout yeast; score 100 = 6 SD above DMSO | hit rate 0.02% among 300,000;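 active = lowest replicate activity score at least 50, where 100 means six control SD above control mean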;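 note: yeast exposed to compound for 9 h at 30 °C; higher score means more reporter readthrough which indicates perturbed polyadenylation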
DAX1 inh-2: NR0B1 (DAX1) inhibition; inhibition, % at 6.75 µM; hit rate 0.99% among 340,000; HEK293 Gal4-DAX1 luciferase reporter, luminescence; P51843;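 active = inhibition above the mean over all tested compounds plus 3 SD, cut at about 4.2% in these data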;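 note: 0% = DAX1-transfected cells with DMSO and 100% = empty-vector control cells with DMSO; inhibition shows as a rise in luminescence from relieved DAX1 repression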
Target sequence (P51843 207-470 limits assumed): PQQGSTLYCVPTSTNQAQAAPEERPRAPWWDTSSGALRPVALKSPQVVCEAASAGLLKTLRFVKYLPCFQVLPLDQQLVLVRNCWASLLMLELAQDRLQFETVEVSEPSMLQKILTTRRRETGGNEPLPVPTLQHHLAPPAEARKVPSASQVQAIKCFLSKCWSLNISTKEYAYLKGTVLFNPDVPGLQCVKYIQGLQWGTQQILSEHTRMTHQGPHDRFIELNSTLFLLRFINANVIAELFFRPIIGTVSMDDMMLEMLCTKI
LXR ag: activates human LXR-beta, counter-screen for hcDAF-12 agonists | AID 743027 | activation, % at 6.8 µM | HEK293 Gal4-LXR tk-luc reporter, luminescence, 24 h; normalized: DMSO 0%, positive control 100% | shares compounds with hcDAF-12 act | 3,400 tested, under 10 active;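 active = mean percent activation of the reporter above a cutoff set as the average over tested compounds plus their standard deviation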
Target sequence (P55055 whole entry, looked up, the tested form may be a part): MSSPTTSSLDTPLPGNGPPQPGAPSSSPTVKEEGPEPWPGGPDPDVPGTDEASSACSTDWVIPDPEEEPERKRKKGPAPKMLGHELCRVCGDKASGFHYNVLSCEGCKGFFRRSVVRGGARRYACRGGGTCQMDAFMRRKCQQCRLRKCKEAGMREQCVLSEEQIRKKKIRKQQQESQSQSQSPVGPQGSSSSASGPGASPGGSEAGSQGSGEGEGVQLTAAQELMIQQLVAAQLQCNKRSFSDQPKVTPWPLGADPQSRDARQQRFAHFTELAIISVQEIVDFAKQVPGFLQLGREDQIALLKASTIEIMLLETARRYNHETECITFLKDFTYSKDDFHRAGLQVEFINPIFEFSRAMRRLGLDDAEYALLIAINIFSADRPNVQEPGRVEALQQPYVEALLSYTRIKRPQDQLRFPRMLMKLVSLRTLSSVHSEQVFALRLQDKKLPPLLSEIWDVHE
hcDAF12 ag: confirmation of H. contortus DAF-12 agonists. shares compounds with hcDAF-12 act. HEK293 hcDAF-12 lit1-tk-luc reporter, luminescence; % of Δ7-dafachronic acid response. activation, % at 6.8 µM. hit rate 61% among 3,400. AID 743032;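 active = mean activation across triplicate tests above the threshold derived from the earlier primary screen, cut at about 5.5% in these data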;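 note: 0% = DMSO only wells and 100% = 3 µM Δ7-dafachronic acid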
hgDAF12 ag: confirmation of H. glycines DAF-12 agonists; shares compounds with hgDAF-12 ag; HEK293 GAL4-hgDAF12 luciferase reporter, agonist mode; percent of butyrate response; activation, % at 6.8 µM; hit rate 80% among 3,300; AID 743050;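 active = mean activation over triplicate wells above the hit cutoff derived from the earlier primary screen, cut at about 11% in these data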;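 note: 0% = DMSO low control and 100% = 2 mM sodium butyrate high control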
LXR ag 2: activates human LXR-beta, counter-screen for DAF-12 agonists. shares compounds with hgDAF-12 ag. HEK293 Gal4-LXR luciferase reporter, 24 h. activation, % at 6.8 µM. 3,300 tested, under 10 active;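 active = mean activation of the triplicate above a set limit carried over from the primary screen, none filed active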
The depositor's hits bear a star; ? = inconclusive; . = no result shown.

SMILES	DAX1 inh-1	hcDAF-12 act	hgDAF-12 ag	ssDAF-12 act	PolyA inhibitor	DAX1 inh-2	LXR ag	hcDAF12 ag	hgDAF12 ag	LXR ag 2
COc1ccccc1-c1noc(-c2cccs2)n1	1.5	8.7*	19.3*	0.7	-12.9	1.6	0.7	5.1	22.8*	0.9
Nc1ccc2cc3[nH]c4cc(N)ccc4c3nc2c1	-2.2	19.5*	35.1*	3.0*	.	-0.9	3.5*	14.5*	20.5*	1.3
CCOC(=O)c1c(C)nc2c3ccccc3ccn12	3.7*	9.7*	19.1*	2.7*	-23.0	1.5	1.3	11.6*	17.1*	1.0
[O-][n+]1c(/C=C/c2ccccc2)ccc2ccccc21	2.4	12.6*	13.7*	1.5*	12.2	7.2*	1.2	8.6*	20.6*	0.9
CCOc1ccc(C(=O)Nc2ccccc2C(=O)O)cc1	3.4	8.2*	18.3*	1.1*	-1.7	-0.3	1.1	8.3*	14.9*	0.8
NS(=O)(=O)c1ccc(Nc2nc(-c3ccc(F)cc3)cs2)cc1	-1.1	-1.8	1.4	-2.0	-18.2	.	.	.	.	.
O=C(N/N=C/c1ccccc1)c1c(O)c2ccccc2[nH]c1=O	0.3	1.7	3.3	-0.5	?	0.1	.	.	.	.
NS(=O)(=O)c1ccc(OCCCN2CCC(C(O)(c3ccccc3)c3ccccc3)CC2)cc1	0.4	-2.5	-1.7	-1.6	.	.	.	.	.	.
CC1(C(=O)Nc2ccc3[nH]ncc3c2)CCN1C(=O)Cc1ccc(-c2ccccc2)cc1 (centres undefined)	-4.0	-3.9	-5.0	-2.0	.	.	.	.	.	.
Cc1nc2nc(-c3ccc(F)cc3)cn2nc1C	3.2	7.1*	14.0*	0.1	-5.3	0.0	1.3	4.8	12.3*	0.7
Cc1cc(C)nc(NC(=O)c2ccc(Cl)cc2[N+](=O)[O-])c1	-0.3	1.3	0.1	-1.5	10.8	-1.3	.	.	.	.
COc1ccc(S[C@]2(C(=O)N3CCN(C(C)=O)CC3)CC(=O)N[C@@H]2c2ccc(OC)cc2)cc1	-0.3	0.3	-1.2	-1.5	.	.	.	.	.	.
COC(=O)[C@@]12CCCCC3=C1N(CCC3)C(=O)[C@H]2CC(=O)NCC12CC3CC(CC(C3)C1)C2	0.2	0.7	2.4	-1.3	.	.	.	.	.	.
Cc1ccc(C)c(NC(=S)c2ccc3ccccc3n2)c1	1.6	21.9*	17.1*	2.0*	-21.1	2.0	1.3	14.9*	16.6*	0.6
OC(c1ccc(F)cc1)c1nc(-c2cc3ccccc3o2)cs1 (centres undefined)	3.9*	6.6*	14.9*	1.2*	.	.	0.6	4.2	14.0*	0.5
Cc1ccccc1NC(=O)c1ccc2c(c1)OCCO2	0.7	1.6	5.6	-1.3	17.9	-0.3	.	.	.	.
COc1ccc(NC(=S)Nc2cc(C)ccn2)c(OC)c1	2.6	13.6*	13.8*	1.5*	-4.5	3.5	1.0	12.2*	19.2*	0.7
Brc1ccc(-c2noc(-c3ccccn3)n2)o1	1.8	10.1*	20.1*	1.4*	1.3	1.8	1.0	7.8*	20.9*	1.1
COC(=O)[C@]12C[C@H](CC(=O)NCCCCc3ccccc3)C(=O)N(Cc3cccc4ccccc34)C1=C[C@H](C1CCCC1)O[C@@H]2C	-0.4	-1.0	0.2	-0.9	.	.	.	.	.	.
COc1ccccc1/C=C/C=N/NC(=O)c1cnccn1	0.3	0.0	7.8	-1.5	-12.4	-0.8	.	.	.	.
CCCCC(=O)NC1(C(F)(F)F)C(=O)N(CC(C)C)C2=C1C(=O)CC(C)(C)C2 (centres undefined)	-0.1	-0.7	-0.6	-0.4	11.6	0.5	.	.	.	.
Cn1c2nc3ccccc3c-2nc2ccccc21	2.2	8.3*	15.7*	0.3	.	2.3	-0.1	6.7*	15.1*	0.2
COCc1c(C(=O)N/N=C(/C)c2ccc(OCc3ccccc3)cc2)nnn1-c1nonc1N	1.2	8.5*	14.3*	-0.4	-18.7	0.0	0.0	2.8	8.3	0.2
CCOC(=O)C(Cc1ccccc1)CP(=O)(OC)[C@@H](C)NC(=O)OCc1ccccc1 (some centres undefined)	-0.7	-2.4	-1.9	-0.5	.	.	.	.	.	.
O=[N+]([O-])c1ccccc1-c1nc(-c2ccc(Br)o2)no1	4.5*	15.1*	20.7*	2.8*	6.8	2.9	1.4	8.6*	18.1*	0.7
SMILES	DAX1 inh-1	hcDAF-12 act	hgDAF-12 ag	ssDAF-12 act	PolyA inhibitor	DAX1 inh-2	LXR ag	hcDAF12 ag	hgDAF12 ag	LXR ag 2
CN(C)c1ccc(/C=C/c2nc3ccccc3c(=O)[nH]2)cc1	2.6	6.6*	18.5*	0.6	10.0	3.2	1.6	8.1*	5.3	1.1
Cc1ccc(O)c(NC(=O)c2cc(-c3ccccc3Cl)on2)c1	0.3	1.8	4.4	-0.5	-7.0	-1.4	.	.	.	.
COc1cccc(C(=O)/C=C/Nc2cccc(O)c2)c1	.	.	.	.	4.9	-3.1	.	.	.	.
Nc1nc2ccccc2[nH]1	0.1	-1.3	-0.2	-0.6	5.6	0.7	.	.	.	.
COC(=O)CN1C(=O)C(O)(CC(=O)c2ccc(Br)cc2)c2ccccc21 (centres undefined)	0.1	-0.4	2.2	-0.8	20.0	3.3	.	.	.	.
CCOc1ccc(C(=O)COC(=O)c2nn(CC)c(=O)c3ccccc23)cc1	0.7	3.2	1.3	-0.1	.	0.4	.	.	.	.
COc1cc(-c2nc3ccccc3s2)ccc1O	2.3	8.6*	14.2*	0.0	-20.6	3.0	0.6	7.3*	14.4*	0.6
COc1ccc(C(=O)OCCN2CCN(C3CN(Cc4cn(Cc5cccc(F)c5)nn4)S(=O)(=O)C3)CC2)cc1OC (centres undefined)	-2.0	-3.4	0.7	-1.9	.	.	.	.	.	.
CNC(=O)c1ccsc1NC(=O)c1ccc2c(c1)CCCC2	1.3	6.9*	17.1*	0.4	6.7	0.2	0.2	7.0*	8.8	0.5
Cc1nc(NC(=O)c2cc3ccccc3o2)sc1C	2.0	10.4*	13.6*	0.5	-10.7	-0.8	1.6	8.1*	16.9*	1.0
Cc1csc(NC(=O)c2ccc3ccccc3n2)n1	2.6	21.1*	18.2*	4.1*	-7.5	1.4	1.6	16.3*	26.0*	1.0
NC(=O)c1c(NC(=O)c2ccc(F)cc2)sc2c1CCC2	2.2	12.6*	14.7*	2.0*	-3.9	2.1	1.3	11.8*	20.2*	0.8
